From PubChem BioAssay AID1851 (National Center for Advancing Translational Sciences (NCATS), 2009)
About 4,000 (25%) of roughly 16,000 compounds were called active. Roughly 26% stayed inconclusive and do not appear here. The list is a sample of the results. Unmarked numbers belong to inactive results. Calls come from the whole dose curve; as a rule, active = well fitted curve in the direction sought with a large enough effect; inconclusive = small, poorly fitted or top-dose-only effect, or effect the other way; inactive = no such curve, though single readings can be large or run the other way.

molecular target: Cytochrome P450 2C9 (Homo sapiens) (UniProt P11712); test: Cytochrome panel assay with activity outcomes; conditions: recombinant CYP, pro-luciferin dealkylation, luminescence, p450-cyp2c9; series mostly up to 57.1 µM
Sequence (P11712 whole entry, looked up): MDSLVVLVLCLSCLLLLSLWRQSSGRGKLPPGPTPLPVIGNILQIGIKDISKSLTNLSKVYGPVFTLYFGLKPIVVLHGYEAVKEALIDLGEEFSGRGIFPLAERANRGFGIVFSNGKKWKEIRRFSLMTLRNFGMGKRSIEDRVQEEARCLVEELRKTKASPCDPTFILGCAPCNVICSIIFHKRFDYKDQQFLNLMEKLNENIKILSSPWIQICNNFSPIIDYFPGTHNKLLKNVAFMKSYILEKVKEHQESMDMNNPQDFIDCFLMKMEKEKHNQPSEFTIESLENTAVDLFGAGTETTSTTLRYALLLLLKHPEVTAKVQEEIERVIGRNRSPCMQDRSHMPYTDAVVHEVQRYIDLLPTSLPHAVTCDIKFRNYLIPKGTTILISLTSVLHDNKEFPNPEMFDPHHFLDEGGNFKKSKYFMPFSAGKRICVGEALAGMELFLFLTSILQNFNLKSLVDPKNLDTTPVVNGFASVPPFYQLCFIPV
% is set by controls: 0 for no effect and ±100 for the full control effect.

| Compound | AC50 | activity, negative = inhibition |
| --- | --- | --- |
| Cc1cccc(OCCCC(=O)Nc2ccc(N3CCCCC3)cc2)c1 | inactive | – |
| CCOC(=O)n1c(=O)n(Cc2ccccc2Cl)c2ccccc21 | 8.91 µM (active) | – |
| CCCCNc1c(C(=O)OCC)c(C)nc2c1cnn2CC | inactive | – |
| Cn1ccc2cc3c(cc21)CCN3C(=O)Nc1cccnc1 | inactive | – |
| Cc1nc2cnc(N3CCN(C)CC3)nc2n(Cc2ccc(F)cc2)c1=O | inactive | – |
| O=C(CSc1ccc(Cl)cc1)Nc1cccc(-c2nc3ncccc3o2)c1 | 3.16 µM (active) | – |
| CS(=O)(=O)N1CCN(c2ccc(C(=O)NC3C4CC5CC(C4)CC3C5)cc2[N+](=O)[O-])CC1 (stereo unspecified) | 12.6 µM (active) | – |
| CN(C)C(N)=NCCC[C@H](N)C(=O)O | inactive | – |
| C=CCN1CCc2cc(O)c(O)cc2[C@H](c2ccccc2)C1 | inactive | – |
| Cc1nn(CC(=O)NCc2ccccc2)c(C)c1[N+](=O)[O-] | inactive | – |
| Cn1cc(-c2nc3cncnc3n(-c3ccccc3)c2=O)c2ccccc21 | inactive | – |
| O=C1CCCCC(=O)c2ccccc2N1 | inactive | – |
| CCCC1c2c(ccc3ccccc23)Oc2ccc3ccccc3c21 | – | -4.51% [at 11.4 µM] |
| CCCN(C(=S)Nc1ccccc1)C1CCS(=O)(=O)C1 (stereo unspecified) | inactive | – |
| COc1cccc(/C(O)=C2/C(=O)C(=O)N(Cc3cccnc3)C2c2ccco2)c1 (stereo unspecified) | 0.398 µM (active) | – |
| Cc1cc(C)c2cc(C#N)c(NCCOC(=O)c3ccccc3C)nc2c1 | 2.51 µM (active) | – |
| CN(C)C(=O)c1ccc(-c2nc(Nc3ccncc3)c3ccccc3n2)cc1 | – | -8.55% [at 2.29 µM] |
| O=c1[nH]c(=S)c2[nH]c(=O)n(-c3ccccc3)c2[nH]1 | – | -16.7% [at 11.4 µM] |
| O=C(CCn1c(=S)[nH]c2ccccc2c1=O)NCCCN1CCOCC1 | inactive | – |
| O=C(COC(=O)c1cccc(S(=O)(=O)N2CCN(c3ccccc3)CC2)c1)NCc1ccco1 | 2.24 µM (active) | – |
| c1ccc(C2=NN[C@@H]3c4ccccc4-c4ccccc4N3C2)cc1 | – | 6.37% [at 11.4 µM] |

| Compound | AC50 | activity, negative = inhibition |
| --- | --- | --- |
| COc1ccccc1-c1ccc2ncnc(NCc3ccccc3)c2c1 | 0.501 µM (active) | – |
| CC(C)(CO)Cc1cc(C(C)(C)C)c(O)c(C(C)(C)C)c1 | inactive | – |
| C=CC[C@@H]1C=C[C@H](O/N=C(\C)CCN2CCCCc3nc(C)c(C)cc32)[C@H](CO)O1 | – | 0.735% [at 11.4 µM] |
| C/C(=N/NC(=O)c1ccc(C)s1)c1cccc(NC(=O)COc2ccc(Cl)cc2C)c1 | 1.26 µM (active) | – |
| CC(C)=CCC/C(C)=C/CO/N=C1/C[C@@H](O)[C@@H](O)[C@@H]2[C@@H]3C(=O)N(C4CCCCC4)C(=O)[C@H]3CC[C@H]12 | – | -5.92% [at 11.4 µM] |
| COCC(=O)Nc1c(I)c(C(=O)NC[C@@H](O)CO)c(I)c(C(=O)N(C)C[C@@H](O)CO)c1I | inactive | – |
| Cn1c(CNS(=O)(=O)c2ccc(Cl)cc2)n[nH]c1=S | inactive | – |
| COc1ccc(-c2nc3cnc(N4CCNCC4)nc3n(C3CC3)c2=O)cc1 | 7.94 µM (active) | – |
| O=C(O)Cc1c(O)ccc2ccccc12 | – | -24.2% [at 11.4 µM] |
| COc1ccc(C(=O)N2CCC3(CC2)CN(C(=O)NC(C)C)C3)cc1 | inactive | – |
| Cc1cccc(NC(=O)CSc2nc3ccccc3c3nc(CCc4c(C)n[nH]c4C)nn23)c1 | 1.26 µM (active) | – |
| CC(=O)N1CCC2(CCCN(c3ccccn3)C2)CC1 | inactive | – |
| CC(C)NC1(C(N)=O)CCN(Cc2ccccc2)CC1 | – | -5.53% [at 11.4 µM] |
| COc1cccc(C2=CC(c3ccccc3)n3nnnc3N2)c1 (stereo unspecified) | 0.501 µM (active) | – |
| N[C@@H](C(=O)O)c1ccc(C(=O)O)cc1 | inactive | – |
| CCN1CCC[C@@H]1CNC(=O)c1cc(S(N)(=O)=O)ccc1OC | inactive | – |
| CO[C@H]1COC(=O)[C@H](C)COC(=O)[C@@H](Cc2ccccc2)NC(=O)C/C=C\[C@H]1C | – | -8.74% [at 11.4 µM] |
| CC(C)NC(=O)N1CC2(CCN(C(=O)c3ccncc3)CC2)C1 | inactive | – |
| C[C@@H](CCc1ccc(O)cc1)NCCc1ccc(O)c(O)c1 | inactive | – |
| CC(C)c1nnc(NC(=O)c2sc3ccccc3c2Cl)s1 | 12.6 µM (active) | – |
| N#Cc1cccc(-c2nc3cnc(Oc4cccc(Cl)c4)nc3n(C3CC3)c2=O)c1 | 3.16 µM (active) | – |

| Compound | AC50 | activity, negative = inhibition |
| --- | --- | --- |
| O=C(O)[C@@H](O)[C@@H](O)[C@@H](O)[C@@H](O)C(=O)O (tested in a mixture with another compound) | inactive | – |
| C1COC(NC(C2CC2)C2CC2)=N1 | inactive | – |
| Cc1nc(SCC(=O)NCCc2ccc(Cl)cc2)nc(C)c1C | inactive | – |
| Cc1ccc(-n2ncc3c(=O)n(CC(=O)NCC4CCCO4)cnc32)cc1 (stereo unspecified) | inactive | – |
| Cc1ccc(-c2csc(N3CCC(NS(=O)(=O)c4ccc5c(c4)OCCO5)CC3)n2)cc1 | 3.55 µM (active) | – |
| OC[C@@H](O)CN1CCN(c2ccccc2)CC1 | inactive | – |
| c1ccc(CN2CC[C@@H](CNc3ncnc4ccccc34)C2)cc1 | – | 22.2% [at 11.4 µM] |
| COC(=O)c1ccc(/C=N\NC(=O)c2ccc(C)cc2Cl)cc1 | 8.91 µM (active) | – |
| C/C(=N\OC(=O)NC1CCCCC1)c1sc(-c2ccccc2)nc1C | 11.2 µM (active) | – |
| CCC[C@H]1C(=O)N2C(N(C)C)=Nc3ccc(C)cc3N2C1=O | inactive | – |
| Cc1ccc(OC[C@H](O)[C@H](C)NC(C)C)c2c1CCC2 | inactive | – |
| Cc1ccc(C(=O)NC(=S)Nc2ccc(S(=O)(=O)N3CCN(C)CC3)cc2)cc1 | 14.1 µM (active) | – |
| CCN1C(=O)C=CC1=O | inactive | – |
| Cc1noc(C)c1C(=O)N1CCC2(CCN(Cc3cc(C(F)(F)F)cc(C(F)(F)F)c3)CC2)CC1 | inactive | – |
| CN(C)Cc1ccccc1-c1ccc2ncnc(NC3CCNCC3)c2c1 | – | 7.8% [at 2.29 µM] |
| CC1(C)OC(=O)NC1=O | inactive | – |
| O=C(O)CCC(=O)c1ccc2ccc3cccc4ccc1c2c34 | – | 4.8% [at 11.4 µM] |
| Cc1ccc(S(=O)(=O)N2CCC(C(=O)O)(c3ccccc3)CC2)cc1 | – | -9.94% [at 11.4 µM] |
| C[C@@]12CCC(=O)C=C1CC[C@H]1[C@H]3CC[C@](O)(C(=O)CO)[C@]3(C)CC(=O)[C@@H]12 | inactive | – |
